{
  "source": "PubChem BioAssay (Tox21)",
  "note": "Results filed as inconclusive are left out. Values without a mark were called inactive. The source made the active and inactive calls. Calls come from the whole dose curve; as a rule, active = well fitted inhibition curve with a large enough effect in the signal ratio in the repeat runs; inconclusive = weak or mixed curves, or effect the other way; inactive = flat fitted curve, though single readings scatter; the % refers to the signal ratio. % is set by controls: 0 for no effect and ±100 for the full control effect; potency is the fitted concentration of half-maximal effect.",
  "data": [
    {"assay": "qHTS assay for small molecule disruptors of the mitochondrial membrane potential (AID 720635)", "conditions": "HepG2 mitochondrial membrane potential, Mito-MPS dye ratio; series mostly up to 83.2 µM; ratio activity, negative = MMP loss: at the top concentration", "excerpt": "U.S. Tox21 Program National Center for Advancing Translational Sciences [NCATS] NIH Chemical Genomics Center [NCGC] U.S. Environmental Protection Agency [EPA] National Institutes of Environmental Health Sciences [NIEHS] National Toxicology Program [NTP] U.S. Food and Drug Administration [FDA] Tox21 Assay Overview: Mitochondrial membrane potential (MMP), one of the parameters for mitochondrial function, is generated by mitochondrial electron transport chain that creates an electrochemical gradient by a series of redox reactions. This gradient drives the synthesis of ATP, a crucial molecule for various cellular processes. Measuring MMP in living cells is commonly used to assess the effect of chemicals on mitochondrial function. […] The dye accumulates in the mitochondria of healthy cells as aggregates, with red fluorescence. The mitochondrial potential collapses and the dye can no longer accumulate in the mitochondria and remains in the cytoplasm in monomers, with green fluorescence.\nTox21 Assay Protocol Summary: 2,000 HepG2 cells in 5 uL/well were dispensed into black, clear-bottom 1536-well plates using a Multidrop Combi (Thermo Scientific) dispenser. The assay plates were incubated overnight at 37C to allow cells to attach to the wells, followed by the transfer of 23 nL compound or DMSO vehicle by a pin tool (Kalypsys). The plates were incubated for 1 hr at 37C and 5% CO2, followed by the addition of 5 uL of 2X Mito-MPS dye (BD Biosciences) into each well using Flying Reagent Dispenser (Aurora Discovery) and then following 30 min incubation at 37C. Fluorescence intensity (490nm excitation and 535nm emission for monomers; and 540nm excitation and 590nm emissions for aggregates) was measured using an Envision plate reader.", "values": [
      {"compound": "N=c1ccn2c(n1)O[C@H]1[C@H](O)[C@@H](CO)O[C@H]12", "ratio activity, negative = MMP loss": "10.7%"},
      {"compound": "C[N+]1(CC2COC(c3ccccc3)(C3CCCCC3)O2)CCCCC1", "note": "(stereo not given)", "ratio activity, negative = MMP loss": "4.34%"},
      {"compound": "O=C(O)c1nc(Cl)c(Cl)c(Cl)c1Cl", "ratio activity, negative = MMP loss": "5.08%"},
      {"compound": "C=C(C)C(=O)OCCO", "ratio activity, negative = MMP loss": "-6.32% [at 95.3 µM]"},
      {"compound": "Cc1cccc(C)c1NC(=O)CN(CC(=O)O)CC(=O)O", "ratio activity, negative = MMP loss": "2.47%"},
      {"compound": "CCOc1ccc(O)cc1", "ratio activity, negative = MMP loss": "-3.35%"},
      {"compound": "CCOC(=O)c1cccnc1", "ratio activity, negative = MMP loss": "8.03%"},
      {"compound": "O=C1OC(=O)C2C3C=CC(C3)C12", "note": "(stereo not given)", "ratio activity, negative = MMP loss": "7.25%"},
      {"compound": "CCOC(=O)COC(=O)c1cc(Oc2ccc(C(F)(F)F)cc2Cl)ccc1[N+](=O)[O-]", "Potency": "61.1 µM (active)"},
      {"compound": "Cc1ccccc1S(=O)(=O)O", "ratio activity, negative = MMP loss": "8.13% [at 95.3 µM]"},
      {"compound": "O=C(O)c1ccco1", "ratio activity, negative = MMP loss": "23.7%"},
      {"compound": "CCCCO", "Potency": "inactive"},
      {"compound": "COc1cc(Cl)ccc1Oc1ccc(Cl)cc1Cl", "Potency": "23.6 µM (active)"},
      {"compound": "CCCCCCCC#N", "ratio activity, negative = MMP loss": "-5.33%"},
      {"compound": "Cc1cc(N)c2cc(NC(=O)Nc3ccc4nc(C)cc(N)c4c3)ccc2n1", "Potency": "22.1 µM (active)"},
      {"compound": "CCCCCCCC/C=C\\CCCCCCCC(=O)OCC", "ratio activity, negative = MMP loss": "14.8%"},
      {"compound": "CCCCCCCCCCCCN1CCCCCC1=O", "Potency": "27.3 µM (active)"},
      {"compound": "C[C@H]1C[C@H]2[C@@H]3CCC4=CC(=O)C=C[C@]4(C)[C@@]3(Cl)[C@@H](O)C[C@]2(C)[C@@]1(O)C(=O)CO", "ratio activity, negative = MMP loss": "-11.9%"},
      {"compound": "Cc1[nH]c(C)c(Cl)c(=O)c1Cl", "ratio activity, negative = MMP loss": "20.2%"},
      {"compound": "O=C(O)C1(C(=O)Nc2ccc(Cl)cc2Cl)CC1", "Potency": "8.63 µM (active)"},
      {"compound": "C1CCCNCCC1", "ratio activity, negative = MMP loss": "15.4%"},
      {"compound": "CC1CCC(=O)C1=O", "note": "(stereo not given)", "ratio activity, negative = MMP loss": "10.2% [at 95.3 µM]"},
      {"compound": "NC(N)=NCCC[C@H](N)C(=O)O", "ratio activity, negative = MMP loss": "-11.3%"},
      {"compound": "CN1C[C@H]2c3ccccc3Oc3ccc(Cl)cc3[C@@H]2C1", "ratio activity, negative = MMP loss": "-13.7%"},
      {"compound": "COCC(C)OC(C)=O", "note": "(stereo not given)", "ratio activity, negative = MMP loss": "10.7%"},
      {"compound": "C/C(=C(\\CCOP(=O)(O)O)SC(=O)c1ccccc1)N(C=O)Cc1cnc(C)nc1N", "ratio activity, negative = MMP loss": "9.23% [at 39.1 µM]"},
      {"compound": "CCC(=O)O[C@]1(C(=O)CCl)[C@@H](C)C[C@H]2[C@@H]3CCC4=CC(=O)C=C[C@]4(C)[C@@]3(F)[C@@H](O)C[C@@]21C", "Potency": "23.7 µM (active)"},
      {"compound": "CCOC(=O)NCCOc1ccc(Oc2ccccc2)cc1", "Potency": "27.3 µM (active)"},
      {"compound": "NCc1ccccc1Sc1ccccc1CO", "ratio activity, negative = MMP loss": "-7.19%"},
      {"compound": "CC(=O)OC[C@H]1O[C@@H](n2ncc(=O)[nH]c2=O)[C@H](OC(C)=O)[C@@H]1OC(C)=O", "ratio activity, negative = MMP loss": "-5.51%"},
      {"compound": "Cc1ncc(CO)c(C=O)c1O", "ratio activity, negative = MMP loss": "13%"},
      {"compound": "CCCCNc1ccc(C(=O)OCCOCCOCCOCCOCCOCCOCCOCCOCCOC)cc1", "Potency": "3.2 µM (active)"},
      {"compound": "CCCCCCCCCCCC(=O)OC[C@@H](O)[C@H]1OC[C@H](OCCO)[C@H]1OCCO", "ratio activity, negative = MMP loss": "28.5%"},
      {"compound": "CCC(C)c1cc(C(C)(C)C)c(O)c(C(C)(C)C)c1", "note": "(stereo not given)", "Potency": "21.3 µM (active)"},
      {"compound": "CCCCC/C=C\\C/C=C\\CCCCCCCC(=O)NC(C)c1ccccc1", "note": "(stereo not given)", "ratio activity, negative = MMP loss": "16.3%"},
      {"compound": "Cc1cc(C(=O)O)ccc1[N+](=O)[O-]", "ratio activity, negative = MMP loss": "-15.3%"},
      {"compound": "C=C(C)C(=O)OCC", "ratio activity, negative = MMP loss": "17.9% [at 95.3 µM]"},
      {"compound": "CCCCC(CC)COC(=O)CCCCCCCCC(=O)OCC(CC)CCCC", "note": "(stereo not given)", "ratio activity, negative = MMP loss": "12.3%"},
      {"compound": "COC(C)(C)CCO", "ratio activity, negative = MMP loss": "23.6%"},
      {"compound": "CCO[C@H](Cc1ccc(OCCc2ccc(OS(C)(=O)=O)cc2)cc1)C(=O)O", "ratio activity, negative = MMP loss": "-11.9%"}
    ]}
  ]
}
